Source: PubChem BioAssay AID1159554 (Broad Institute, 2015)
About 2,100 (2.2%) of roughly 94,000 compounds were called active. The sample as a whole holds a higher share of actives than the screen did. Values without a mark were called inactive. Rule as the data show it: active = activity change below about -80%; inconclusive = no clear call, values can overlap the other calls; inactive = above that.

Test: Dd2 malaria parasite growth inhibition – SYBR Green fluorescence, single dose replicates, primary screen (AID 1159554)
Details: P. falciparum Dd2 growth, 72 h, at 10 µM, active compounds read low

In order of falling activity change:
1. CC(C)NC(=O)N(C)C[C@H]1OCc2ccccc2-c2c(n(C)c3ccccc23)C(=O)N([C@H](C)CO)C[C@@H]1C  32.6%
2. COc1ccc2c3c([nH]c2c1)[C@@H](CO)N(C(=O)CN1CCOCC1)CC31CCN(C)CC1  27%
3. C[C@H](CO)N1C[C@H](C)[C@H](CN(C)S(C)(=O)=O)Oc2ncc(C3=CCCC3)cc2C1=O  25.5%
4. COC(=O)N(C)C[C@H]1OCc2ccccc2-c2ccccc2C(=O)N([C@@H](C)CO)C[C@H]1C  23.3%
5. CCCNC(=O)Nc1ccc2c(c1)C(=O)N(C)C[C@@H](OC)[C@H](C)CN(CCC)[C@@H](C)CO2  21.3%
6. C[C@@H]1CN([C@@H](C)CO)C(=O)c2c(c3ccccc3n2C)-c2ccccc2CO[C@@H]1CN(C)S(=O)(=O)CC(F)(F)F  20.5%
7. O=C(c1ccccc1)N1CC(=O)N2[C@@H](CO)[C@H](c3ccc(C#CC4CC4)cc3)[C@@H]2C1  16.5%
8. CC(C)NC(=O)N(C)C[C@@H]1OCc2ccccc2-c2c(n(C)c3ccccc23)C(=O)N([C@@H](C)CO)C[C@H]1C  16%
9. CN1c2ccc(Br)cc2[C@@H]2[C@@H](CCN2C(=O)C2CCCCC2)[C@H]1CO  11.1%
10. O=C(C[C@@H]1C=C[C@@H](NS(=O)(=O)c2ccccc2)[C@@H](CO)O1)NCc1ccccc1F  8.12%
11. CN(C)CC#Cc1ccc([C@@H]2[C@H](CO)N3CCCCN(C(=O)NC4CCCC4)C[C@@H]23)cc1  2.92%
12. CCCc1cn(CC[C@H]2CC[C@@H](NC(=O)C3CCOCC3)[C@@H](CO)O2)nn1  -3.07%
13. COc1ccccc1NC(=O)N1CC(=O)N2[C@@H](CO)[C@H](c3ccc(C#CC4CC4)cc3)[C@@H]2C1  -3.54%
14. CCCC#Cc1ccc([C@H]2[C@H]3CN(C(=O)Nc4cccc(F)c4)CC(=O)N3[C@H]2CO)cc1  -4.18%
15. COc1ccccc1NC(=O)N[C@H]1CC[C@H](CCNC(=O)Cc2ccccn2)O[C@@H]1CO  -4.42%
16. O=C(Nc1ccccc1F)N1CC(=O)N2[C@@H](CO)[C@H](c3ccc(C#CC4CCCC4)cc3)[C@@H]2C1  -8.5%
17. CC(C)C(=O)Nc1ccc2c(c1)C(=O)N(C)[C@H]1CC[C@H](CC(=O)NCc3ccc(F)cc3)O[C@H]1CO2  -8.71%
18. CCC(=O)N1C[C@@H](C)[C@H](OC)CN(C)C(=O)c2ccc(NC(=O)C3CCOCC3)cc2OC[C@@H]1C  -9.88%
19. C[C@H](CO)N1C[C@H](C)[C@@H](CN(C)Cc2ccc(C(F)(F)F)cc2)OCc2ccccc2-c2c(n(C)c3ccccc23)C1=O  -13.7%
20. O=C(C[C@H]1CC[C@@H]2[C@H](COC[C@@H](O)CN2Cc2cc(F)cc(F)c2)O1)NC1CCC1  -26.6%
21. C[C@H](CO)N1C[C@H](C)[C@H](CN(C)C(=O)C2CCC2)Oc2ncc(C#CCc3ccccc3)cc2C1=O  -34.2%
22. C[C@@H]1CN([C@@H](C)CO)C(=O)c2c(c3ccccc3n2C)-c2ccccc2CO[C@H]1CN(C)S(=O)(=O)c1cccs1  -56.5%
23. C[C@@H]1CN([C@@H](C)CO)C(=O)c2c(c3ccccc3n2C)-c2ccccc2CO[C@@H]1CN(C)S(=O)(=O)c1cccs1  -57.7%
24. C[C@@H]1CN([C@H](C)CO)C(=O)c2c(c3ccccc3n2C)-c2ccccc2CO[C@H]1CN(C)S(=O)(=O)c1ccccc1F  -58.8%
25. Cc1ccc(S(=O)(=O)N(C)C[C@H]2OCc3ccccc3-c3ccccc3C(=O)N([C@@H](C)CO)C[C@@H]2C)cc1  -59.6%
26. C[C@@H]1CN([C@@H](C)CO)C(=O)c2c(c3ccccc3n2C)-c2ccccc2CO[C@@H]1CN(C)S(=O)(=O)c1ccc(F)cc1  -60.8%
27. C[C@@H]1CN([C@H](C)CO)C(=O)c2c(c3ccccc3n2C)-c2ccccc2CO[C@@H]1CN(C)Cc1ccc(F)cc1  -64.4%
28. CC(=O)N1Cc2cc(C(=O)NCc3cc(F)cc(F)c3)nc(-c3cccc(C4=CCCC4)c3)c2[C@@H]1CCO  -66.6%
29. Cc1ccccc1S(=O)(=O)N(C)C[C@@H]1OCc2ccccc2-c2c(n(C)c3ccccc23)C(=O)N([C@H](C)CO)C[C@H]1C  -67.7%
30. CC(C)C#Cc1ccc([C@H]2[C@@H](CO)N3C(=O)CN(C(=O)Cc4ccccc4)C[C@H]23)cc1  -68.7%
31. C[C@@H]1CN([C@@H](C)CO)C(=O)Cc2cc(NC(=O)CCCN(C)C)ccc2O[C@@H]1CN(C)Cc1ccc(-c2ccccc2)cc1  -71.2%
32. COc1ccc(S(=O)(=O)N(C)C[C@@H]2OCc3ccccc3-c3ccccc3C(=O)N([C@@H](C)CO)C[C@@H]2C)cc1  -71.4%
33. C[C@H]1CN([C@@H](C)CO)C(=O)c2ccccc2-c2ccccc2CO[C@H]1CN(C)C(=O)Nc1ccc(-c2ccccc2)cc1  -74.8%

In the case of `C[C@H]1CN([C@@H](C)CO)C(=O)c2c(c3ccccc3n2C)-c2ccccc2CO[C@H]1CN(C)S(=O)(=O)c1ccc(C#N)cc1`, the activity change is reported as -85.2% (active).
For `C[C@H]1CN([C@@H](C)CO)C(=O)c2ccccc2-c2ccccc2CO[C@H]1CN(C)Cc1ccc(-c2ccccc2)cc1`, the activity change was -88.6% (active).
In the case of `C[C@@H]1CN([C@H](C)CO)C(=O)c2c(c3ccccc3n2C)-c2ccccc2CO[C@H]1CN(C)Cc1ccc(F)cc1`, the activity change is reported as -83.8% (active).
With `C[C@H]1CN([C@@H](C)CO)C(=O)c2ccccc2-c2ccccc2CO[C@@H]1CN(C)S(=O)(=O)c1ccc(C(F)(F)F)cc1` the activity change was -83.7% (active).
In the case of `Cc1ccc(S(=O)(=O)N(C)C[C@@H]2OCc3ccccc3-c3c(n(C)c4ccccc34)C(=O)N([C@@H](C)CO)C[C@@H]2C)cc1`, the activity change is reported as -89.8% (active).
In the case of `C[C@H](CO)N1C[C@H](C)[C@@H](CN(C)S(=O)(=O)c2ccc([N+](=O)[O-])cc2)OCc2ccccc2-c2c(n(C)c3ccccc23)C1=O`, the activity change is reported as -84.4% (active).
In the case of `C[C@H](CO)N1C[C@H](C)[C@@H](CN(C)S(=O)(=O)c2cccc(F)c2)OCc2ccccc2-c2c(n(C)c3ccccc23)C1=O`, the activity change is reported as -87.4% (active).
